# From PubChem BioAssay AID2552 (National Center for Advancing Translational Sciences (NCATS), 2010)
# Active and inactive are the calls of the source. The rule behind the calls is not given here.
# Target: Thyroid hormone receptor beta (Homo sapiens) (UniProt P10828)
# Assay: Irreversible Binding Assay for Inhibitors of the Interaction of Thyroid Hormone Receptor and Steroid Receptor Coregulator 2
# Settings: TRb LBD-SRC2 peptide FP after dialysis, at 100 µM
# Description: NIH Molecular Libraries Probe Production Network [MLPCN] NIH Chemical Genomics Center [NCGC] MLPCN Grant: DK058080 Assay Provider: R. Kip Guy, St. Jude Children's Research Hospital NCGC Assay Overview: Thyroid receptor (TR) regulates many homeostatic processes including basal metabolism, cardiovascular function, body weight, and lipid trafficking. TR modulators are potential therapeutics for obesity and hyperlipidemias but current thyroid analogs have undesirable side effects, particularly cardiac stimulation. To identify whether inhibitors irreversibly block the interaction of TR with the steroid receptor coregulator 2 (SRC2), a fluorescence polarization assay was used (Arnold et al., 2006). […]
# NCGC Assay Protocol Summary: One milliliter TRb (1 uM) was incubated with DMSO (4 %), SRC2-2 peptide (100 uM) or compound (100 uM) for 3 hr in assay buffer (20 mM Tris hydrochloride, pH 7.4, 100mM NaCl, 10% glycerol, 1mM EDTA, 0.01% NP-40, 1mM DTT, 1uM T3 and 4% DMSO). […] The protein samples were concentrated using a 10K spin filter column (Amicon Ultra, Millipore) and then quantified by Bradford analysis. For each sample, 20 uL assay buffer containing 2 uM TRb and 40 nM SRC2 Texas Red probe was incubated in a 384 well plate for 3 hr at ambient temperature and read by an Envision (Perkin Elmer) to detect fluorescence polarization of SRC2-2 Texas Red (555 nm excitation and 632 nm emission). […]
# Thyroid hormone receptor beta (Homo sapiens), sequence (P10828 whole entry, looked up): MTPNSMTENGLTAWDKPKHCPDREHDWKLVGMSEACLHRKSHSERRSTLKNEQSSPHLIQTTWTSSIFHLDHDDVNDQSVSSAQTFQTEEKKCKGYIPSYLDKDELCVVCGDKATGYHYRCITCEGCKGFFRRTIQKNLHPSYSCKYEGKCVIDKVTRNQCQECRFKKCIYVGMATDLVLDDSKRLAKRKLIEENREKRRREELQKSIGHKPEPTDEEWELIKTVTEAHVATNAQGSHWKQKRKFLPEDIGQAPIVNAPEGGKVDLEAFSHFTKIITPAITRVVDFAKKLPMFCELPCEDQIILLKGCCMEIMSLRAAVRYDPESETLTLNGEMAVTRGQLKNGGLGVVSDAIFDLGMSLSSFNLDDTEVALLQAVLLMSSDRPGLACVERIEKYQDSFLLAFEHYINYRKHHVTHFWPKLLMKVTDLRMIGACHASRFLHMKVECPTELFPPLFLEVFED
row,SMILES,"activity change, negative = inhibition"
1,CC1(C)C2CCC1(C)C(NC(=O)COC(=O)c1ccc(S(C)(=O)=O)c([N+](=O)[O-])c1)C2 (stereo unspecified),-96% (active)
